Test [1] in a line: Quantitative High-Throughput drug screen in 47 multiple myeloma cell lines against the NCATS MIPE library collection: KMS28BM_JCRB cell viability assay (AID 1919874). Also: nearly all actives have a fitted effect of over 35% in size. Also: potency is read from the fitted curve at half-maximal effect. The procedure, abridged: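 500 cells/well per myeloma line exposed to pinned MIPE 4.0 compounds for 48 h at 37 °C, 5% CO2. Viability read as ATP by CellTiter-Glo luminescence, normalised to DMSO-only (100%) and media-only (0%) wells.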

A short description of test [2]: qHTS drug screen for cell cycle checkpoint inhibitors in PARPi-resistant BRCA-mutant ovarian cancer cell lines. (AID 1963452; calls by dose curve; also: potency is read from the fitted curve at half-maximal effect). The note with it: PEO1/OlaR viability, CellTiter-Glo luminescence, 96 h; for Z-AUC: stronger effect = lower value. The procedure, abridged:
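PEO1, PEO4 and PEO1/OlaR ovarian cancer cells, 600 per well, exposed 96 h at 37C to a dilution series. Viability read by CellTiter-Glo luminescence, normalized to DMSO and empty wells; activity summarized as Z-AUC.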
On the technique in general: qHTS replaces the single test concentration by a dilution series.

The target in test [3] is Cytochrome P450 3A4 (Homo sapiens) (UniProt P08684). The test can be described thus: qHTS for inhibitors of CYP3A4 against the NCATS DSHEA and TCM libraries (AID 1919971).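 Also: % is scaled to controls: 0 for no effect and ±100 for the full control effect; inhibition lowers luminescence from luciferin made by CYP3A4.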 The procedure, abridged:
(§1)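 Luminescent P450-Glo format: compounds preincubated 15 min with enzyme and luciferin substrate, reaction run 30-45 min after NADPH regeneration solution. Intraplate controls: ketoconazole for CYP3A4 and CYP2C19, sulfaphenazole for CYP2C9.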

Test [4] concerns the target Cytochrome P450 2C19 (Homo sapiens) (UniProt P33261). The test can be described thus: qHTS for inhibitors of CYP2C19 against the NCATS DSHEA and TCM libraries (AID 1919974).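 Also: luminescence from luciferin released by CYP2C19 oxidation of a pro-luciferin substrate; % is scaled to controls: 0 for no effect and ±100 for the full control effect.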 Summed up:
as §1

Test [5] can be described thus: KB-3-1 P-gp reporter qHTS against the NCATS DSHEA and TCM libraries (AID 1919975). Also: 0% is about no effect. Summed up: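 KB-3-1 parental line, 1536-well qHTS: cells seeded, ~4 h attachment, pintool compound addition, ~72 h at 37C, then CellTiter-Glo, 30 min RT, luminescence. Concentration-response format.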
The target of test [6] is Cytochrome P450 1A2 (Homo sapiens) (UniProt P05177). Description: qHTS for inhibitors of CYPIA2 against the NCATS DSHEA and TCM libraries (AID 1919976).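 Also: light from luciferin formed by CYP1A2 from a pro-luciferin substrate; series mostly up to about 37 µM; % is scaled to controls: 0 for no effect and ±100 for the full control effect.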 The procedure, abridged:
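Human CYP1A2 with pro-luciferin substrate (typically 100 mM KPO4), 15 min preincubation with compound, then 1x NADPH regeneration for 30-45 min at room temperature in the dark. Luciferin quantified by luciferase luminescence; furafylline intraplate control.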

A short description of test [7]: qHTS Counterscreen for compound interference against the NCATS DSHEA and TCM libraries (AID 1919978).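 Also: compounds preincubated with 1 µM D-luciferin or buffer before detection reagent; % of control where 0% means no effect.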 The settings on record: firefly luciferase detection reagent interference, luminescence. The procedure, abridged:
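Compounds, titrated from 19.5 nM to 39.8 uM final, were pinned onto 1 uM D-luciferin or plain 100 mM potassium phosphate. After 15 min at room temperature, luciferin detection reagent was added for 30 min before the luminescence read.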

A short description of test [8]: Dual reporter qHTS for agonist of Pregnane X Receptor (hPXR) against the NCATS DSHEA and TCM libraries: Fluorescence readout (AID 1920058). Also: 0% is about no effect. The procedure, abridged:
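hPXR-Luc HepG2 cells, 2000/well in charcoal-stripped serum, attached 5 h, dosed for ~24 h at 37 °C. Fluorescence read is CellTiter-Fluor viability (Ex/Em 405/540 nm); rifampicin positive, tetraoctyl ammonium bromide (92 µM) cytotoxicity controls.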

In test [9] the target is Nuclear receptor subfamily 1 group I member 2 (Homo sapiens) (UniProt O75469). Description: Dual reporter qHTS for antagonist of Pregnane X Receptor (hPXR) against the NCATS DSHEA and TCM libraries: Luminescence Readout (AID 1920060).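 Also: HepG2 cells carrying hPXR luciferase reporter stimulated with rifampicin at 2 µM; 0% is about no effect.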 Summed up: (§2)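 In antagonist mode, 2 uM rifampicin was added to hPXR-Luc HepG2 cells alongside test substances, incubated 24 h at 37 C; luminescence gave reporter activity, and CellTiter-Fluor fluorescence (405/540 nm) gave viability.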
Sequence of Nuclear receptor subfamily 1 group I member 2 (Homo sapiens) (O75469 whole entry, looked up): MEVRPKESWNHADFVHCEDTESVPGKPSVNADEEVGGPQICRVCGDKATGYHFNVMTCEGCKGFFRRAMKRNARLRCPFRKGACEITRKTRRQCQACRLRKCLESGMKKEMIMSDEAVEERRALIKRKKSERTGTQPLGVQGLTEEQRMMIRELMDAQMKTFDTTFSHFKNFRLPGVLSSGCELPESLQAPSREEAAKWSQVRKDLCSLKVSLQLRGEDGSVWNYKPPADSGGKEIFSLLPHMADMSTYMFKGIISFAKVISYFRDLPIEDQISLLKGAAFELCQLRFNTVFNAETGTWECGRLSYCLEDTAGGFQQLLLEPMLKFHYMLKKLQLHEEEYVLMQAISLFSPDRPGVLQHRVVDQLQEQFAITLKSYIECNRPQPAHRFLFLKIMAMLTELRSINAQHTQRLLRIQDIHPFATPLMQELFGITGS

The nature of test [10]: Dual reporter qHTS for antagonist of Pregnane X Receptor (hPXR) against the NCATS DSHEA and TCM libraries: Fluorescence Readout (AID 1920061). Also: 0% is about no effect. The procedure, abridged: as §2
Test [11] can be described thus: qHTS for identification of novel therapeutic agents for treatment of microphthalmiaassociated transcription factor (MiT) renal cell carcinoma (RCC) (AID 1963991). The settings on record: CellTiter-Glo, 48 h, stronger effect = lower value. Summed up:
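Curves over 11 concentrations were fitted to CellTiter-Glo luminescence, scaled between empty wells (0%) and DMSO (100%) viability. Cells were UOK109, UOK124 and UOK145 TFE3-fusion RCC lines at 500/well, exposed 48 hours at 37 C.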

[12] abbreviates: measured here: PEO1 parental Z-AUC.

Molecules are shown by their SMILES. Inconclusive results are not listed. Activity calls are given as the source filed them. Unless noted, calls follow the shape of the dose curve; as a rule, active = well fitted curve in the direction sought with a large enough effect; inconclusive = small, poorly fitted or top-dose-only effect, or another doubt; inactive = no such curve, though single readings can be large; an effect the other way counts as inactive or inconclusive.

Sequence of Cytochrome P450 3A4 (Homo sapiens) (P08684 whole entry, looked up): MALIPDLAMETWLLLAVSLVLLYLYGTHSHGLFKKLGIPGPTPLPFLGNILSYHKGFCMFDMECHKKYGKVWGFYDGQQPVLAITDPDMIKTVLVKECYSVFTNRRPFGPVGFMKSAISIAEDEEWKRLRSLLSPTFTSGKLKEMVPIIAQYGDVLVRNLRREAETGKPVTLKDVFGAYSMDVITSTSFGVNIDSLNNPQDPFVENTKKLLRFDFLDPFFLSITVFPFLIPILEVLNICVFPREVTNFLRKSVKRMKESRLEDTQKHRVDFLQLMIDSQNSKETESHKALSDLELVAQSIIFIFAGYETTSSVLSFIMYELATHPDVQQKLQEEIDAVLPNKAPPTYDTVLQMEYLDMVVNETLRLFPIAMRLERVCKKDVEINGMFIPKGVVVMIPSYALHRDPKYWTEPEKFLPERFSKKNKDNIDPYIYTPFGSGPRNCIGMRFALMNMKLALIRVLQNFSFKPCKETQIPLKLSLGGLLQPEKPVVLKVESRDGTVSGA
Sequence of Cytochrome P450 1A2 (Homo sapiens) (P05177 whole entry, looked up): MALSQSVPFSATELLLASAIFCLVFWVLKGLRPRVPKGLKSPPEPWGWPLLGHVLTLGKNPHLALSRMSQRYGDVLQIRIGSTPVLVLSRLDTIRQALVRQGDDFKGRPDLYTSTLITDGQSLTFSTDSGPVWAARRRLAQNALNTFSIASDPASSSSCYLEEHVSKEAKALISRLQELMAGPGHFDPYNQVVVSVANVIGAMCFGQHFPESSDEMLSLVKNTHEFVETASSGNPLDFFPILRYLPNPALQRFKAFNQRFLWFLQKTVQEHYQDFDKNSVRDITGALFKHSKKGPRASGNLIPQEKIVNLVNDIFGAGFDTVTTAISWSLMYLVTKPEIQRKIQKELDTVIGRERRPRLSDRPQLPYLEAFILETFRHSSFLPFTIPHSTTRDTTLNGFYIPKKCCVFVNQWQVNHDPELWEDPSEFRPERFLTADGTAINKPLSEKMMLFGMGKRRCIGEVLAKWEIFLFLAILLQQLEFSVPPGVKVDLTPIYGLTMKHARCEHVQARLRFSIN
Sequence of Cytochrome P450 2C19 (Homo sapiens) (P33261 whole entry, looked up): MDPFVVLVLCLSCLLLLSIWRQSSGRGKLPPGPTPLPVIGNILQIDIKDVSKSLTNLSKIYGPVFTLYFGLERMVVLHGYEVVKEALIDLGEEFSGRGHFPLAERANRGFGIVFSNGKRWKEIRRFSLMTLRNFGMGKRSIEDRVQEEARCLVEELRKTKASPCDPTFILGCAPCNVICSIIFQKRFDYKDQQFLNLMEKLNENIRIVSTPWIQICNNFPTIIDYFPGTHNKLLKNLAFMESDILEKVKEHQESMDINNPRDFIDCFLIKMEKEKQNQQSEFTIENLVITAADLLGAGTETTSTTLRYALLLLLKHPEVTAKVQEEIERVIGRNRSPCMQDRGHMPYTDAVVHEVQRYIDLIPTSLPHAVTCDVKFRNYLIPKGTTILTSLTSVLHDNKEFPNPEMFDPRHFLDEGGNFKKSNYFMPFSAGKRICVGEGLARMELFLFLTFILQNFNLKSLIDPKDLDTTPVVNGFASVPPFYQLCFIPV

As to `CCS(=O)(=O)Nc1ccc2[nH]c(O)c(C(=Nc3ccc(CN4CCCCC4)cc3)c3ccccc3)c2c1`, the Potency in [1] was 132 nM (active). For the same compound, the Z-AUC in [2] was -1.37 (inactive); in [2] (setting [12]), -1.2; in test [2] (measured here: PEO4 Z-AUC), -1.32.
Turning to `COc1cc(OC)cc(-c2ccc3ncc4ccc(=O)n(-c5ccc(N6CCNCC6)c(C(F)(F)F)c5)c4c3c2)c1`, the Potency in test [1] is 4690 nM (active).
On to `C[C@H](NCc1ccc2c(c1)nc(NC(=O)c1ccc(-c3cn[nH]c3)s1)n2CCc1ccccc1)C(C)(C)C`, for which the Potency in test [1] was 833 nM (active).
In the case of `CC(=CC(=O)Nc1ccccc1C(=O)O)c1ccc2ccccc2c1`, the Potency result in test [1] was “inactive”.
As for `Cc1cnn(C)c1C(=O)Nc1cc(Nc2ccc3c(C=Cc4ccccn4)n[nH]c3c2)ccc1F`, in test [1], the Potency is 20900 nM (active).
Turning to `CCc1ccc(C(=O)Nc2cc(CN3CCN(C)CC3)cc(C(F)(F)F)c2)cc1C#Cc1cnc2ccnn2c1`, in test [1], the Potency is 4180 nM (active). Also, the figures for the Z-AUC in [2], in test [2] (setting [12]) and in test [2] (measured here: PEO4 Z-AUC) were -0.668 (inactive), -1.24 and -0.914, respectively.
For `CC(=O)NCC(=O)N1[C@H]2CC[C@H]1c1cc(Nc3ncc(C(F)(F)F)c(NC4CCC4)n3)ccc12`, in [1], the Potency was 3320 nM (active).
For `C[C@](Cc1c[nH]c2ccccc12)(NC(=O)OC1C2CC3CC(C2)CC1C3)C(=O)NC[C@H](NC(=O)CCC(=O)O)c1ccccc1` (stereo partly drawn), the Potency result in [1] is “inactive”. In addition, the Z-AUC in test [2] was -0.246 (inactive); in [2] (setting [12]), -0.184; in test [2] (measured here: PEO4 Z-AUC), -0.0323.
As to `CC(=O)OCC(=O)[C@@]1(O)CC[C@H]2[C@@H]3CCC4=CC(=O)CC[C@]4(C)[C@@H]3C(=O)C[C@@]21C`, the Potency result in [1] is “inactive”.
As to `C[C@H]1[C@@H](OC(=O)CCC(=O)O)O[C@@H]2O[C@@]3(C)CC[C@@H]4[C@H](C)CC[C@@H]1[C@@]24OO3`, in test [1], the Potency was 14800 nM (active). Besides, the Z-AUC was -0.162 (inactive) in [2], -0.815 in test [2] (setting [12]) and -0.572 in test [2] (measured here: PEO4 Z-AUC).
On to `CC1(C)O[C@@H]2C[C@H]3[C@@H]4CCC5=CC(=O)C=C[C@]5(C)[C@@H]4[C@@H](O)C[C@]3(C)[C@]2(C(=O)CO)O1`, for which the Potency entry in test [1] is “inactive”.
For `C=C1C(=CC=C2CCC[C@]3(C)[C@@H]([C@H](C)CCCC(C)(C)O)CC[C@@H]23)C[C@@H](O)C[C@@H]1O`, the Potency in test [1] is 1870 nM (active).
As to `Cc1ncc(-c2ccnc(Nc3ccc(S(C)(=O)=O)cc3)n2)n1C(C)C`, the Potency in test [1] is 4690 nM (active). Moreover, the Z-AUC was -1.39 (inactive) in test [2], -0.968 in test [2] (setting [12]) and -1.44 in test [2] (measured here: PEO4 Z-AUC).
On to `COc1ccc(CCC(=O)c2c(O)cc(O[C@@H]3O[C@H](CO)[C@@H](O)[C@H](O)[C@@H]3O[C@@H]3O[C@@H](C)[C@H](O)[C@@H](O)[C@@H]3O)cc2O)cc1O`, for which the Potency result in test [1] was “inactive”.
The same measure, in the same setting: for `CC(=O)N1CCN(c2ccc(OCc3nn(C)c(C)c3-c3cccc4c(CCCOc5cccc6ccccc56)c(C(=O)O)n(Cc5cccnc5)c34)cc2)CC1` the value was 23.5 nM (active); for `O=C(C=Cc1ccc(CN(CCO)CCc2c[nH]c3ccccc23)cc1)NO`, 52.6 nM (active).
As for `C=CC(=O)N1CCc2ccc(-n3c(=O)ccc4cnc5ccc(-c6cnn(C)c6)cc5c43)cc21`, the Potency in test [1] is 2960 nM (active). Also, the Z-AUC in test [2] is -0.366 (inactive); in [2] (setting [12]) it was -0.285; in [2] (measured here: PEO4 Z-AUC), -0.334.
For `Cc1cnc(Nc2ccc(N3CCN(C)CC3)cc2)nc1Nc1cccc(S(=O)(=O)NC(C)(C)C)c1` the same measures were 5260 nM (active), -0.289 (inactive), -0.236 and -0.304.
The like results for `c1ccc(CNc2nc(NCc3ccccc3)c3ccccc3n2)cc1` were, in that order, 11800 nM (active), 0.198 (inactive), -0.502 and -0.739.
With `CCOC(=O)N1CCN([N+]([O-])=NOc2ccc([N+](=O)[O-])cc2[N+](=O)[O-])CC1`, the Potency in test [1] is 833 nM (active).
For `O=C(C[C@@H]1CC=CCCC(=O)O[C@H](c2ccccc2)CNC1=O)NCc1ccc(Cl)cc1`, in test [1], the Potency result is “inactive”.
Take `CCN(CC)Cc1ccc2cc(COC(=O)Nc3ccc(C(=O)NO)cc3)ccc2c1`: the values for the Potency in test [1] and in test [2] were 418 nM (active) and 977 nM (active), respectively. The Z-AUC was -1.11 in [2] (setting [12]) and -1.29 in [2] (measured here: PEO4 Z-AUC).
In the case of `C[C@@]12C[C@@]3(O)O[C@@H](O1)[C@]1(COC(=O)c4ccccc4)[C@@H]3C[C@@]12O[C@@H]1O[C@H](CO)[C@@H](O)[C@H](O)[C@@H]1O`, the Potency result in [1], in test [3] and in test [6] was “inactive” each time. Also, the outcome in test [4], in test [5], in [8], in test [9] and in test [10] was inactive. In test [7], the max response was 0.508% (inactive). Moreover, the z-score was -0.0471 in test [11] (TFE3-RCC UOK109 viability, measured here: UOK109 Z-AUC); 0.702 in [11] (TFE3-RCC viability, measured here: UOK124 Z-AUC); -0.0246 in test [11] (TFE3-RCC viability, measured here: UOK145 Z-AUC).
Take `COC1=C2C[C@@H](C)C[C@H](OC)[C@@H](O)[C@@H](C)C=C(C)[C@H](OC(N)=O)[C@@H](OC)C=CC=C(C)C(=O)NC(=CC1=O)C2=O`: the Potency in test [1] is 93.5 nM (active).
For `N#Cc1ccc(COC[C@H]2O[C@@H](n3c(NCc4ccc(Cl)c(Cl)c4)nc4c(N)ncnc43)[C@@H](O)[C@@H]2O)cc1`, in test [1], the Potency was 5900 nM (active).

The record behind these values is PubChem BioAssay (NCATS).
